# Only some compounds are listed: those with a hit (about 1.3% of all), similar ones and a draw of the others.
# PGC1a acetyl inh: modulators of PGC1a acetylation; U2OS PGC1a acetylation, AlphaScreen anti-acetyl-lysine; with virally co-expressed GCN5 acetyltransferase; inhibition, % at 15.6 µM; 0.17% of 350,000 active;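 active means every replicate shows inhibition of at least 40%; inconclusive means mean inhibition at least 40% but some replicate below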;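 further: 0% = neutral control wells and 100% = positive control wells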
# HIF act: HIF pathway transcriptional activation. 0.32% of 300,000 active. AID 1910. activation, % at 7.5 µM (by protocol). U2OS HRE-luciferase reporter, luminescence; normalized: DMSO 0%, desferrioxamine 100%;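 active means mean activation of at least 10% of the iron chelator positive control signal, with at least half of replicates also reaching 10%; inconclusive means mean and replicate majority disagree about reaching 10%; inactive means mean and most replicates under 10%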
# Statin myotox sup: suppressors of simvastatin-induced myotoxicity in C2C12 myotubes | rescue of ATP level, % at 7.49 µM | ATP luminescence, 48 h; scaled: DMSO 0, geranylgeraniol control 100 | 0.78% of 330,000 active;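 active means mean ATP rescue above about 67%, or every replicate alone reaching that limit, limit read from the data, passing the limit was not always enough; inconclusive means no clear call, values can overlap the other calls; inactive means mean under the limit and some replicate under it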;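 further: myotubes were challenged with 10 µM simvastatin during compound exposure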
# Rce1 inhib: inhibitors of yeast Ras-converting enzyme; 0.27% of 290,000 active; AID 2563; Q03530; yeast membranes, quenched prenylated peptide cleavage fluorescence; calls only;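 active means fall in fluorescence gain of 50% or more versus controls, with final raw signal at or below 3038400; inconclusive means same 50% fall but final raw signal above 3038400; inactive means fall in fluorescence gain under 50%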;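 further: plate controls were neutral control wells for no effect and wells lacking membranes for full effect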
# Target sequence (Q03530 whole entry, looked up): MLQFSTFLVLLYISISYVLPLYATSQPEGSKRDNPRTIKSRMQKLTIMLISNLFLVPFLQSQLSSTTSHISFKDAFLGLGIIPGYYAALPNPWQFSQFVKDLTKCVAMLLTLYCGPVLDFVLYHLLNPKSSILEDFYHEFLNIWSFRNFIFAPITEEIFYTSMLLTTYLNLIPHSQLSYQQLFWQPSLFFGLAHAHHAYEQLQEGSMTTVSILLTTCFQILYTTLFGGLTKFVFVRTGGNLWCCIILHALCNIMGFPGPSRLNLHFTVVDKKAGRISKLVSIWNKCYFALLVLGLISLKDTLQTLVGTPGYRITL
# AI-2 QS mod: modulators of Vibrio harveyi AI-2 quorum sensing system; Vibrio harveyi JMH597 AI-2 luminescence/OD600 ratio, 9 h; hits give low values; strain lacks LuxN and CqsS sensors; 0 = neutral-control median; activity change, % at 7.5 µM; 0.4% of 300,000 active; AID 2094; in the data active means activity change below about -75%, passing the limit was not always enough; inconclusive means no clear call, values can overlap the other calls;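 further: luminescence divided by OD600 gain over 9 h not by final OD600 alone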
# JMH597 growth: retest: blocks Vibrio harveyi JMH597 growth; shares compounds with AI-2 QS mod; AID 2726; 1% of 750 active; OD600 absorbance, 9 h; lacks LuxN and CqsS sensors; growth inhibition, % at 7.5 µM;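 active means every replicate shows growth inhibition above 50%; inconclusive means at least half, but not all, replicates pass that cutoff; inactive means fewer than half of replicates pass it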
# BB721 const-QS lum: retest counter-screen: luminescence loss in constitutive-on quorum sensing strain BB721. shares compounds with AI-2 QS mod. Vibrio harveyi BB721 luminescence, 9 h. inhibition, % at 7.5 µM. 95% of 750 active;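 active means inhibition above about 80% in every replicate, not just on average, limit read from the data; inconclusive means at least half of replicates past the limit, but not all; inactive means fewer than half of replicates past the limit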
# BB721 growth: retest Vibrio harveyi BB721 growth inhibition; 3% of 750 active; OD600 absorbance, 9 h; growth inhibition, % at 7.5 µM; shares compounds with AI-2 QS mod;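 active means every replicate shows growth inhibition above 50%; inconclusive means at least half but not all replicates above 50% inhibition; inactive means under half of replicates above 50% inhibition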
# JMH597 AI-2 mod: Vibrio harveyi AI-2 signaling luminescence modulation – JMH597 strain, confirmation. 97% of 750 active. shares compounds with AI-2 QS mod. AID 2736. Vibrio harveyi JMH597 AI-2 quorum sensing luminescence, 9 h; luxN and CqsS knockout, AI-2 only. inhibition, % at 7.5 µM;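 active means every replicate shows more than 75% inhibition of signal versus neutral control wells; inconclusive means half to three quarters of replicates exceed 75% inhibition; inactive means fewer than half of replicates exceed 75% inhibition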
# Starred values were filed as active, the others as inactive; i = inactive; ? = inconclusive; . = no result shown.
SMILES,PGC1a acetyl inh,HIF act,Statin myotox sup,Rce1 inhib,AI-2 QS mod,JMH597 growth,BB721 const-QS lum,BB721 growth,JMH597 AI-2 mod
CCOc1ccc(NC(=O)CN2C(=O)NC(CCSC)C2=O)cc1 (configuration not stated),2,0,.,i,-79*,8,91*,7,94*
CSc1nc(NCCCO)c2c3c(sc2n1)CN(C)CC3,3,2,.,i,-6,.,.,.,.
Cc1ccc(NC(=O)CN2C(=O)NC(C)(c3ccc(Cl)cc3)C2=O)cc1 (configuration not stated),.,0,18,i,-88*,0,89*,9,94*
O=C(CCl)Nc1ccc(N=Nc2ccccc2)cc1,-101,1,4,i,-91*,74*,100*,103*,99*
O=C(Nc1cc(-c2ccccc2)[nH]n1)c1ccccc1,5,2,.,i,-79*,14,88*,-19,93*
O=C(Nc1cc(-c2ccccc2)[nH]n1)c1ccccc1F,-3,3,.,i,-86*,12,92*,-3,94*
O=C(NCc1ccc(F)cc1)C1CC(=O)N(CCc2ccccc2)C1 (configuration not stated),4,0,2,i,59,.,.,.,.
CCc1ccc(C(=O)NNC(=O)CN2C(=O)NC(CC)(c3ccccc3)C2=O)cc1 (configuration not stated),.,1,-13,i,-83*,5,88*,8,94*
C[C@@H]1CCCCO[C@H](CN(C)S(=O)(=O)c2ccc(F)cc2)[C@@H](C)CN([C@@H](C)CO)C(=O)c2cc(NC(=O)Nc3ccc(C(F)(F)F)cc3)ccc2O1,17,.,.,.,.,.,.,.,.
COc1ccc(C2C(=O)c3ccccc3C2=O)cc1,7,0,-11,i,9,.,.,.,.
CCc1ccc(CCC(=O)Nc2ccc(Cl)cc2)o1,3,0,-25,i,-89*,-7,96*,-36,98*
CCC(=O)N(C)C[C@H]1Oc2cc(C#Cc3ccccn3)ccc2S(=O)(=O)N([C@H](C)CO)C[C@H]1C,-17,.,-4,.,.,.,.,.,.
CO[C@H]1CN(C)C(=O)c2ccc(NC(=O)c3cnccn3)cc2OC[C@@H](C)N(C)C[C@H]1C,6,.,-5,.,.,.,.,.,.
COc1ccc(CNC(=O)/C=C/c2ccccc2[N+](=O)[O-])cc1,.,0,.,i,-80*,14,95*,3,96*
CO[C@H]1CN(C)C(=O)c2cc(NC(=O)C3CC3)ccc2OC[C@H](C)N(C(=O)c2cccnc2)C[C@@H]1C,-5,.,-1,.,.,.,.,.,.
CO[C@H]1CN(C)C(=O)c2cc(NS(=O)(=O)c3cn(C)cn3)ccc2OC[C@H](C)N(C)C[C@H]1C,-6,.,16,.,.,.,.,.,.
O=C(C1CC1)N1CCCCN2[C@H](C1)[C@H](c1ccc(-c3ccncc3)cc1)[C@@H]2CO,6,.,.,.,.,.,.,.,.
COc1ccc(C(=O)Nc2ccc3c(c2)C(=O)N(C)C[C@H](OC)[C@@H](C)CN(C(C)=O)[C@H](C)CO3)cc1,-7,.,11,.,.,.,.,.,.
Cc1ccc(CCC(=O)Nc2ccc(Cl)cc2)o1,72*,0,-11,i,-87*,23,91*,9,93*
C[C@@H]1CN([C@H](C)CO)C(=O)c2cccc(NC(=O)c3ccc(-c4nccs4)cc3)c2O[C@H]1CN(C)C(=O)Nc1ccc(F)cc1,2,.,-21,.,.,.,.,.,.
O=C(CNC(=O)c1ccc(Cl)cc1)OC1CCOC1=O (configuration not stated),7,0,.,i,31,.,.,.,.
COC(=O)C1CCCCN1C(=O)c1cc(COc2cccc3cnccc23)on1 (configuration not stated),.,1,-1,i,-91*,8,92*,25,95*
O=C(Nc1ccc(F)cc1)N1C[C@@H]2[C@H](c3ccccc31)[C@H](CO)N2Cc1cocn1,-3,.,20,.,.,.,.,.,.
O=C(/C=C/c1ccc(Br)o1)NCc1ccccc1,6,0,5,i,-90*,13,97*,19,97*
O=C(CCCn1nnc(-c2cccnc2)n1)c1ccc(F)cc1,5,.,-9,i,-80*,0,92*,-11,95*
SMILES,PGC1a acetyl inh,HIF act,Statin myotox sup,Rce1 inhib,AI-2 QS mod,JMH597 growth,BB721 const-QS lum,BB721 growth,JMH597 AI-2 mod
Cc1ccccc1C(=O)OCc1nnc(-c2ccc(Cl)cc2)o1,7,1,.,i,?,-1,91*,-12,93*
CCOC(=O)C1(C)NC(c2ccc(N(C)C)cc2)C2C(=O)N(CC)C(=O)C21 (configuration not stated),4,0,1,i,10,.,.,.,.
Cc1cc(NS(=O)(=O)c2ccc(NC(=O)CCc3ccccc3)cc2)no1,.,0,-1,i,-91*,21,95*,17,97*
CCS(=O)(=O)N1CCC2(CC1)CN(Cc1ccccc1OC)[C@@H](CO)c1c2c2ccc(OC)cc2n1C,-1,.,.,.,.,.,.,.,.
O=C(/C=C/c1ccccc1Cl)NCc1ccccc1,6,1,145*,i,-94*,4,98*,17,99*
C[C@H]1CN([C@@H](C)CO)C(=O)Cc2cc(NC(=O)Nc3ccccc3)ccc2O[C@H]1CN(C)C(=O)Nc1ccc2c(c1)OCO2,-16,.,2,.,.,.,.,.,.
O=C(COc1ccc(Cl)cc1Cl)N/N=C/c1ccc[nH]1,-10,1,4,i,34,.,.,.,.
O=C(CN1C(=O)c2ccccc2C1=O)Nc1cccc([N+](=O)[O-])c1,.,0,.,i,-95*,13,99*,-1,99*
O=C(N[C@H]1CC[C@H](CCNS(=O)(=O)c2cccc(Cl)c2)O[C@H]1CO)c1ccncc1,13,.,-1,.,.,.,.,.,.
C[C@H]1CN([C@@H](C)CO)C(=O)Cc2cc(NC(=O)CCCCCC(=O)Nc3ccccc3N)ccc2O[C@H]1CN(C)Cc1ccncc1,10,.,-7,.,.,.,.,.,.
C=Cn1c(C(=O)O)ccc1-c1ccc(CC)cc1,.,0,0,i,-87*,26,16,10,100*
CC(C)CCn1nc(C(=O)OCC(=O)NC(C)c2ccccc2)c2ccccc2c1=O (configuration not stated),9,.,15,.,.,.,.,.,.
Cc1cccc(OCC(=O)Nc2ccc(S(=O)(=O)N3CCCC3)cc2)c1,11,-1,0,i,-97*,9,99*,-3,100*
CSCCC1NC(=O)N(CC(=O)Nc2ccc(-c3ccccc3)cc2)C1=O (configuration not stated),13,1,-15,.,-83*,-22,85*,-5,91*
O=C(NNc1nc2cc3c(cc2s1)OCO3)c1ccccc1,-1,1,4,i,-91*,2,98*,20,98*

# Screening results as filed in PubChem.
